For 85 molecules, survival results are on record in PubChem BioAssay AID463173 (ICCB-Longwood Screening Facility, Harvard Medical School, 2010).

Each structure is given as a SMILES string. Out of some 52,000 compounds screened, about 4,300 (8.3%) were called active. The sample as a whole holds a higher share of actives than the screen did. Values without a mark were called inactive. Cut-off read from the data, not from the text of the source: active = survival mostly below about 52% (no sharp cut-off); inactive = mostly above about 56%.

The assay deals with DeltatarO mutant. Description: growth inhibition of S. aureus wild type versus tarO mutant, primary screen, teichoic acid synthesis inhibitors, RN4220, OD600 (AID 463173). The following applies: OD600, 18 h, stronger effect = lower value, screened at 18.75 µg/mL (by protocol).
In the case of `O=C(NCc1ccccc1F)c1ccc(CSc2nc3cccnc3n2Cc2ccccc2)cc1`, the survival was 75%.

Take `CCOC(=O)c1c(NC(=O)c2cc3ccccc3c(=O)o2)sc2c1CCCC2`: the survival is 45% (active).

In the case of `O=C(NC1CCCC1)c1ccc2c(=O)n(Cc3ccccc3)c(SCc3ccccc3F)nc2c1`, the survival was 0% (active).

On to `CCC(=O)N1c2nc(C(C)C)nn2C2(CCCCC2)[C@@H]2CCCC[C@@H]21`, for which the survival was 81%.

Turning to `Clc1ccc(-c2nnn3c2nc(NCc2ccc4c(c2)OCO4)c2ccccc23)cc1`, the survival is 59%.

In the case of `COC(=O)c1cc2occc2n1CC(=O)Nc1ccc(C(C)C)cc1`, the survival was 93%.

For `COc1ccc(-n2c(=O)c3ccccc3n(Cc3ccccc3Cl)c2=O)cc1`, the survival is 110%.

With `Cc1oc(-c2cccc(Cl)c2)nc1CSc1nnc(C)n2c1cc1occc12`, the survival was 79%.

As for `CCOC(=O)C1CCN(c2nc(-c3ccc(Br)cc3)nc3ccccc23)CC1`, the survival was 83%.

On to `CCc1oc(C(=O)O)cc1CN`, for which the survival is 97%.

Take `Cc1cccc(Cn2c(SCc3ccc(C(=O)NC4CCCCC4)cc3)nc3ccncc32)c1`: the survival is 75%.

For the molecule `COC(=O)Cn1c(CN2CCN(c3ccc(OC)cc3)CC2)nc2c1c(=O)[nH]c(=O)n2C`, the survival was 88%.

`Cc1ccc(Cn2c(C(=O)O)c(CNCc3ccc(C)o3)c3ccc(C)cc32)cc1`: the survival was 52%.

As to `COc1cc(S(=O)(=O)N2CCN(C)CC2)c(C)cc1C`, the survival is 78%.

Consider `COCCNC(=O)CSc1nc2cc3c(cc2c(=O)n1CCCC(=O)NCc1ccc(OC)cc1)OCO3`, for which the survival was 84%.

On to `COc1cc(NC(=O)c2nn(C)c3c2CS(=O)(=O)c2ccccc2-3)cc(OC)c1`, for which the survival is 68%.

Take `CNC(=O)c1c(NC(=O)c2cc(=O)c3ccccc3o2)sc2c1CCC2`: the survival was 94%.

For the molecule `COc1ccc(OC(=O)c2cc(-c3ccc4c(c3)OCCO4)on2)cc1`, the survival is 101%.

For `CC(=O)c1ccc(NC(=O)CN(C)S(=O)(=O)c2cc3c(cc2Cl)NC(=O)CO3)cc1`, the survival was 72%.

On to `Cc1ccc(Cl)cc1NC(=O)CN1C(=O)C(C)(C)c2cc(S(=O)(=O)N3CCCCC3)ccc21`, for which the survival was 6% (active).

As for `Cc1ccc(Cl)cc1NC(c1ccc(F)cc1)c1nnc(-c2ccccc2)o1` (stereo not given), the survival was 86%.

In the case of `CCS(=O)(=O)N1N=C(c2ccc(C)cc2)CC1c1cc2ccc(OC)cc2nc1Cl` (stereo not given), the survival was 44% (active).

`CCOC(=O)c1ccc(NC(=O)CS(=O)(=O)Cc2nc(-c3ccc(C)cc3)oc2C)cc1`: the survival is 95%.

For `O=c1oc2ccccc2n1CCCOc1ccccc1Cl`, the survival is 3% (active).

For `O=C(NC1CCCC1)c1ccc2c(c1)N(Cc1ccccc1)C(=O)c1ccccc1S2`, the survival was 105%.

As for `Cc1ccccc1N1CCN(S(=O)(=O)c2nnc(NC(=O)c3ccc(C(C)C)cc3)s2)CC1`, the survival was 38% (active).

As for `CC(=O)Nc1ccc2nc(NC(=O)c3cc4ccccc4o3)sc2c1`, the survival was 102%.

`COc1ccc(CCN2C(=O)CN=C2Nc2ccc(F)cc2)cc1OC`: the survival was 78%.

In the case of `CCOc1ccccc1NC(=O)CSc1nc2ccccc2nc1N1CCOCC1`, the survival was 4% (active).

As to `Cc1ccc(NC(=O)c2oc3ccccc3c2NC(=O)C2CCCCC2)cc1`, the survival was 2% (active).

For the molecule `Cc1nc2ccccc2c2nc(N)nn12`, the survival was 85%.

Consider `CN(C)N=Nc1ccc(S(N)(=O)=O)cc1`, for which the survival is 92%.

Take `COc1ccc(NC(=O)CN(c2ccccc2OC)S(C)(=O)=O)c(OC)c1`: the survival is 75%.

Consider `CC(C)NC(=O)c1ccc(Cn2c(=O)c3cccn3c3cccnc32)cc1`, for which the survival was 44% (active).

With `CCOC(=O)c1noc2ncn(CC(=O)Nc3cc(Cl)ccc3OC)c(=O)c12`, the survival was 92%.

Regarding `O=S(=O)(NCc1csc(-c2ccccc2)n1)c1cccc(F)c1`, the survival is 79%.

For the molecule `CC1CCCN(S(=O)(=O)c2ccc(NC(=O)CSc3nc4ccccc4o3)cc2)C1` (stereo not given), the survival was 58%.

`CCOC(=O)c1cccc(NC(=O)CCn2c(-c3ccc(F)cc3)cc(C(=O)OCC)c2C)c1`: the survival is 76%.

With `O=C(CSC1=Nc2ccccc2N=C(c2ccc(F)cc2)C1)NCc1ccc(Cl)cc1`, the survival is 72%.

For `CCOc1ccc(N(Cc2ccccc2)C(=O)c2nc(SCC)ncc2Cl)cc1`, the survival was 106%.

As for `Cc1ccc2oc(=O)c3cnn(CC(=O)N4CCN(c5ccc(F)cc5)CC4)c3c2c1`, the survival was 106%.

As to `CCOc1ccc(NC(=O)Cn2cc(C(=O)c3ccc(C)c(C)c3)c(=O)c3cc4c(cc32)OCCO4)cc1`, the survival was 62%.

Regarding `Cc1ccc(-c2noc(CSc3nnc(C)n3-c3ccc(F)cc3)n2)cc1`, the survival is 61%.

For `CC(C)(C)C(=O)CSc1nc2ccsc2c(=O)n1Cc1ccccc1F`, the survival is 126%.

Consider `COC(=O)C1C(=O)C2=C(CC1C)Nc1ccccc1NC2c1cc(F)ccc1F` (stereo not given), for which the survival was 82%.

As to `CCn1cc(C2N3CC4(CC)CN2CC(CC)(C3)C4=O)c2ccccc21` (stereo not given), the survival is 73%.

In the case of `CCN=C1Sc2nc3ccc(OCC)cc3cc2CN1CCOC`, the survival was 104%.

`O=S(=O)(c1ccccc1)c1nc(-c2ccc(F)cc2)oc1N1CCCCCC1`: the survival was 33% (active).

As for `Cc1ccc(NC(=O)c2cnc3sc(N4CCOCC4)nn3c2=O)cc1N(C)C`, the survival is 80%.

Consider `CCS(=O)(=O)N1CCc2cc(C(=O)N3CCN(c4ccc(OC)cc4)CC3)ccc21`, for which the survival was 40% (active).

In the case of `Cc1ccc(C(=O)NCc2nnnn2-c2ccc(C)c(C)c2)cc1`, the survival was 115%.

Consider `COc1ccc(Cl)cc1C(=O)NCc1nc(-c2cccc(C)c2)no1`, for which the survival was 48%.

Turning to `COc1ccc(CNC(=O)Cc2c(C(=O)O)c(C)cn2C)cc1`, the survival is 94%.

`Cc1csc2nc(-c3ccc(NS(=O)(=O)c4cc(F)ccc4F)cc3)cn12`: the survival is 87%.

`CCOC(=O)c1cc(S(=O)(=O)N2CCN(c3cccc(C)c3C)CC2)[nH]n1`: the survival was 81%.

On to `COc1ccc(OC)c(CCNC(=O)c2sc3nc4n(c(=O)c3c2C)CCCC4)c1`, for which the survival was 80%.

With `Cc1ccc2c(c1)N(C(=O)CCC(=O)Nc1ccc(F)cc1F)CC(C)O2` (stereo not given), the survival was 56%.

Take `CCOC(=O)c1cnc2c(C)c(Cl)ccc2c1NCCc1ccc(OC)c(OC)c1`: the survival was 17% (active).

As for `Cc1ccc2c(=O)cc(C(=O)Nc3c(C(=O)c4ccccc4)oc4ccccc34)oc2c1`, the survival is 76%.

Consider `Cc1ccc(Cn2c(CNC(=O)c3ccc(Cl)c([N+](=O)[O-])c3)nc3cccnc32)cc1`, for which the survival was 88%.

Regarding `CCCCNc1cc(NC2CCCCC2)c2c3c(onc13)-c1ccccc1C2=O`, the survival is 92%.

As to `CCOC(=O)c1c(C)[nH]c(C)c1S(=O)(=O)N1CCCC(C(=O)NCc2cccc(C)c2)C1` (stereo not given), the survival was 88%.

As for `CCc1cccc(NC(=O)CSc2ncc3c(n2)-c2cc(Cl)ccc2N(C)S3(=O)=O)c1`, the survival was 57%.

Regarding `O=C(COc1ccccc1Cl)Nc1nnc(S(=O)(=O)N2CCCC2)s1`, the survival was 39% (active).

As to `Cc1ccc(C)c(NC(=O)CCOc2ccccc2)c1`, the survival is 77%.

For `COc1ccc(-c2nc(CSc3nncn4c3cc3oc(C)cc34)c(C)o2)cc1`, the survival was 56%.

Consider `Cc1c(Cl)cccc1NC(=O)C(=O)NCCc1csc(-c2cccc(F)c2)n1`, for which the survival was 76%.

Turning to `O=C(Nc1ccc2nn(-c3ccccc3)nc2c1)c1ccccc1`, the survival is 97%.

As for `Cc1cc(S(=O)(=O)n2ccnc2C(C)C)cc([N+](=O)[O-])c1C`, the survival is 57%.

As for `CCCCN1C(C(=O)c2ccccc2)=C(OC(=O)CC)c2ccccc2S1(=O)=O`, the survival was -4% (active).

`COc1ccc(CCn2cc3c(c2-c2ccccc2Br)c(=O)n(C)c(=O)n3C)cc1OC`: the survival was 67%.

Take `Cc1ccc(NC(=O)Cn2c(=O)n(CCCCC(=O)NCCc3ccccc3)c(=O)c3ccccc32)c(C)c1`: the survival was 84%.

Consider `O=C(COc1ccc(F)cc1)Nc1ccc(Cl)c(-c2nc3ccccc3[nH]2)c1`, for which the survival is 26% (active).

As for `O=C(CN1CCCC1)N1c2ccccc2Sc2ccccc21`, the survival was 88%.

Take `Cc1cccc(N2C(=O)C(CC(=O)Nc3cccc(F)c3)N(Cc3cccs3)C2=O)c1` (stereo not given): the survival was 8% (active).

Turning to `Nc1nc(CSc2ccccn2)nc(Nc2ccccc2)n1`, the survival was 97%.

With `COc1cc(C2Nc3ccccc3-c3cc(C)nn32)ccc1O` (stereo not given), the survival is 121%.

Regarding `Cc1ccc(Cn2nnc3sc4c(c3c2=O)CCC(C)C4)cc1` (stereo not given), the survival is 54% (active).

On to `CCc1cccc(NC(=O)c2c(C)oc3ncnc(N4CCCCC4)c23)c1`, for which the survival was 54%.

For `Cc1noc(/C=C/c2cccs2)c1S(=O)(=O)N1CCC(C(=O)Nc2ccc(F)c(Cl)c2)CC1`, the survival was 52%.

Consider `CCOC(=O)C1=C(CS(=O)(=O)c2ccc(F)cc2)NC(=O)NC1c1ccc(OCC)c(OC)c1` (stereo not given), for which the survival was 119%.

For the molecule `COc1cc(NC(=O)CCc2nc3cccnc3n2Cc2cccs2)cc(OC)c1OC`, the survival was 78%.

As for `CC(=O)C1=C(c2ccc(Cl)c(Cl)c2)N(C(C)=O)n2c(nnc2-c2ccccc2)S1`, the survival was 94%.

In the case of `CC1(C)Oc2ccc(C(=O)Nc3ccccc3)cc2N(CC(=O)N2CCCC2)C1=O`, the survival is 103%.

For the molecule `Cc1ccccc1OCC(=O)Nc1ccc(S(=O)(=O)Nc2ncccn2)cc1`, the survival was 133%.
